Experimental data as given in PubChem BioAssay AID1159580 (chemical genetic matrix, 2015).
The whole screen tested about 5,500 compounds, of which about 2,000 (36%) were called active. Another 18% or so got no clear call; they are omitted. Cut-off read from the data, not from the text of the source: active = normalized growth mostly below about 0.91 (no sharp cut-off); inconclusive = no clear call, values can overlap the other calls; inactive = mostly above about 0.92. This is one part of the list.

Experiment: chemical genetic growth profiling, strain panel (AID 1159580);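 note: tested at 20 µM; growth read once vehicle control cultures reached saturation at 30 °C; 1 = growth at the plate median or of vehicle wells; lower values mean less growth of the strain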
Details: S. cerevisiae deletion strains, growth OD

Measured: normalized growth

NC(=S)N/N=C1/CCCc2ccccc21
inactive: locus YAR019C, strain CDC15, stronger effect = lower value 0.923 | locus YBL105C, strain PKC1, stronger effect = lower value 0.944 | locus YBR135W, strain CKS1, stronger effect = lower value 0.939 | locus YBR136W, strain MEC1, stronger effect = lower value 0.909 | locus YBR160W, strain CDC28, stronger effect = lower value 0.905 | locus YDL017W, strain CDC7, stronger effect = lower value 0.921 | locus YDL028C, strain MPS1, stronger effect = lower value 0.924 | locus YDL101C, strain DUN1, stronger effect = lower value 0.921 | locus YDL108W, strain KIN28, stronger effect = lower value 0.906 | locus YDL214C, strain PRR2, stronger effect = lower value 0.805 | locus YDR054C, strain cdc34, stronger effect = lower value 0.885 | locus YDR477W, strain SNF1, stronger effect = lower value 0.748 | locus YER123W, strain YCK3, stronger effect = lower value 0.891 | locus YER133W, strain GLC7, stronger effect = lower value 0.802 | locus YFL009W, strain cdc4, stronger effect = lower value 0.92 | locus YFL029C, strain CAK1, stronger effect = lower value 0.921 | locus YFR003C, strain YPI1, stronger effect = lower value 0.913 | locus YFR019W, strain FAB1, stronger effect = lower value 0.925 | locus YGR040W, strain KSS1, stronger effect = lower value 0.805 | locus YGR052W, strain FMP48, stronger effect = lower value 0.746 | locus YGR092W, strain DBF2, stronger effect = lower value 0.814 | locus YHR079C, strain IRE1, stronger effect = lower value 0.954 | locus YHR082C, strain KSP1, stronger effect = lower value 0.935 | locus YHR205W, strain SCH9, stronger effect = lower value 0.993 | locus YIL147C, strain SLN1, stronger effect = lower value 0.91 | locus YJL095W, strain BCK1, stronger effect = lower value 0.934 | locus YJL128C, strain PBS2, stronger effect = lower value 0.966 | locus YJL157C, strain FAR1, stronger effect = lower value 0.749 | locus YJR066W, strain TOR1 (second series), stronger effect = lower value 0.824 | locus YJR066W, strain TOR1, stronger effect = lower value 0.765 | locus YKL067W, strain YNK1, stronger effect = lower value 0.796 | locus YKL101W, strain HSL1, stronger effect = lower value 0.822 | locus YKL193C, strain SDS22, stronger effect = lower value 0.922 | locus YLR113W, strain HOG1, stronger effect = lower value 1 | locus YLR133W, strain CKI1, stronger effect = lower value 0.796 | locus YML070W, strain DAK1, stronger effect = lower value 0.914 | locus YMR001C, strain CDC5, stronger effect = lower value 0.939 | locus YMR205C, strain PFK2 (second series), stronger effect = lower value 0.759 | locus YNL006W, strain LST8, stronger effect = lower value 0.978 | locus YNL020C, strain ARK1, stronger effect = lower value 0.802 | locus YNL161W, strain CBK1, stronger effect = lower value 0.955 | locus YNL183C, strain NPR1, stronger effect = lower value 0.735 | locus YNL222W, strain SSU72, stronger effect = lower value 0.956 | locus YNL307C, strain MCK1 (second series), stronger effect = lower value 0.695 | locus YOL078W, strain AVO1, stronger effect = lower value 0.925 | locus YOL136C, strain PFK27, stronger effect = lower value 0.922 | locus YOR061W, strain CKA2, stronger effect = lower value 0.902 | locus YOR231W, strain MKK1, stronger effect = lower value 0.912 | locus YOR329C, strain SCD5, stronger effect = lower value 0.965 | locus YPL031C, strain PHO85, stronger effect = lower value 0.788 | locus YPL153C, strain RAD53, stronger effect = lower value 0.837 | locus YPL204W, strain HRR25, stronger effect = lower value 0.872 | locus YPL209C, strain IPL1, stronger effect = lower value 0.934 | locus YPL256C, strain CLN2, stronger effect = lower value 0.999 | locus YPR025C, strain CCL1, stronger effect = lower value 0.937 | locus YPR106W, strain ISR1, stronger effect = lower value 0.913 | locus YPR111W, strain DBF20, stronger effect = lower value 0.874 | strain NNK1, stronger effect = lower value 0.908 | strain TSCII, stronger effect = lower value 0.93
active: locus YDR052C, strain DBF4, stronger effect = lower value 0.884 | locus YDR226W, strain ADK1, stronger effect = lower value 0.866 | locus YFR028C, strain CDC14, stronger effect = lower value 0.834 | locus YHR030C, strain SLT2, stronger effect = lower value 0.805 | locus YJR016C, strain ILV3, stronger effect = lower value 0.896 | locus YKL048C, strain ELM1, stronger effect = lower value 0.781 | locus YKL203C, strain TOR2, stronger effect = lower value 0.589 | locus YLR403W, strain SFP1, stronger effect = lower value 0.659 | locus YNL207W, strain RIO2, stronger effect = lower value 0.858 | locus YOR119C, strain RIO1, stronger effect = lower value 0.573
